Assay outcomes from PubChem.
BLM inh: Bloom syndrome helicase (human) inhibition | actives 0.2% (n = 350,000) | Potency, µM (series often up to 56.1 µM), without a hit: at the highest dose activity change, negative = inhibition, most hits filed as inhibitors | P54132 | recombinant BLM DNA unwinding, fluorescence dequenching | AID 2528;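 also: plate controls were vehicle for no effect and no enzyme for full effect; nearly all actives have a fitted effect of over 35% in size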
APEX1 inh: blocks human APE1 abasic DNA cleavage. Potency, µM (highest dose often 65.8 µM), without a hit: at the top dose activity change, negative = inhibition, most hits filed as inhibitors. recombinant APE1, TAMRA/BHQ-2 abasic DNA cleavage fluorescence. AID 2517. actives 0.35% (n = 350,000). P27695;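 also: plate controls were vehicle for no effect and reference inhibitor for full effect; nearly all actives have a fitted effect of over 55% in size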
Target sequence (P27695 whole entry, looked up): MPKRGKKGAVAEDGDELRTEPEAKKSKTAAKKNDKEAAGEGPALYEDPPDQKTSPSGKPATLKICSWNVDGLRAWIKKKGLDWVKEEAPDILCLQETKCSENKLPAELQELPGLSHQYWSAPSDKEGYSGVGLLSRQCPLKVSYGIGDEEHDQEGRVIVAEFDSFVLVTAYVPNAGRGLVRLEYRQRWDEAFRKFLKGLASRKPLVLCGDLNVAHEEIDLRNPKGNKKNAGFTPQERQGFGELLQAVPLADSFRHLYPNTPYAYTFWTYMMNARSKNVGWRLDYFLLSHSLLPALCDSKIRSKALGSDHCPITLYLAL
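Kinetic fluorescence read (525 ex/598 em nm, three reads 60 s apart) of AP-site incision; signal = third minus first read. Enzyme 0.75 nM, dual-labelled THF duplex 50 nM, compound preincubation 15 min RT.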
RGS4 inhibitor: human RGS4 inhibition. P49798. Transcreener GDP fluorescence polarization, RGS4-accelerated GTP hydrolysis. Potency, µM (series often up to 114 µM), for the others: top-dose activity change, negative = inhibition, hits mostly inhibitors. actives 0.039% (n = 390,000); also: nearly all actives have a fitted effect of over 75% in size
Target sequence (P49798 whole entry, looked up): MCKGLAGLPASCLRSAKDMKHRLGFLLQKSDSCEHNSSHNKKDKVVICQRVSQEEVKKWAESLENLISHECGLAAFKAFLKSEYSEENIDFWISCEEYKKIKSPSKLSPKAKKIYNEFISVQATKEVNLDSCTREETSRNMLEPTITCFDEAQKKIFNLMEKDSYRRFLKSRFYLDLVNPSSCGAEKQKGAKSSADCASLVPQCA
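MLSMR compounds (23 nl, pin-transferred) preincubated 10 min at room temperature with a 500nM (2x) first reagent, then RGS4 at 900nM (2x) plus Transcreener GDP mix added; fluorescence polarization (620/688 nm) read before and after 90 min at 30 °C.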
KAT2A inh: inhibitors of human GCN5L2 histone acetyltransferase. GCN5L2 HAT assay, ThioGlo1 CoA-SH fluorescence. Potency, µM (series often up to 58.9 µM), for inactives: at the highest dose activity change, negative = inhibition, usual class: inhibitors. actives 0.21% (n = 390,000)
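Free CoA generated was detected with ThioGlo1 (50uM) fluorescence at Ex340nm/Em540nm, read immediately and after 20 min at room temperature. Enzyme, 20 nM in HEPES pH 7.5 buffer, saw compounds 15 min before adding 75uM H3(1-25) peptide and 70uM acetyl-CoA.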
TDP1 inh: blocks human tyrosyl-DNA phosphodiesterase 1; Q9NUW8; recombinant TDP1, AlphaScreen DNA substrate cleavage; Potency, µM (series often up to 130 µM), inactives show top-dose activity change, negative = inhibition, usual class: inhibitors; actives 0.28% (n = 350,000); AID 485290; also: nearly all actives have a fitted effect of over 40% in size
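Steps: enzyme plus compound, 15 min RT; add biotin/phosphotyrosine-FITC oligonucleotide (15 nM final), react 5 min; add donor/acceptor beads (10 ug/ml final), 10 min; read AlphaScreen. Tdp1 at 1 nM final.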
RECQ1 helicase: RECQ1 (human) helicase inhibition; RECQ1 DNA unwinding, red fluorescence kinetic read; Potency, µM (series often up to 57.3 µM), for inactives: at the highest dose activity, negative = inhibition, usual class: inhibitors; actives 0.54% (n = 240,000);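 also: plate controls were vehicle for no effect and no enzyme for full effect; nearly all actives have a fitted effect of over 30% in size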
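50 nM RECQ1T1 preincubated 15 min with compound in Tris pH 8.0 buffer with MgCl2, DTT, Tween-20 and 2.5 ug/ml poly(dI-dC); started with 200 nM TAMRA/BHQ-2 forked duplex and 2 mM ATP. Unwinding read as fluorescence (525/598 nm), two reads 2 h apart.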
* hit, by the source's call; i = inactive; ? = inconclusive; . = no result shown; ! = repeats disagree; [ ] = dose if it differs, or a comment. An excerpt weighted towards active compounds, which were near 0.87% of everything screened. Calls follow the shape of the dose curve; as a rule, active = well fitted curve in the direction sought with a large enough effect; inconclusive = small, poorly fitted or top-dose-only effect, or another doubt; inactive = no such curve, though single readings can be large; an effect the other way counts as inactive or inconclusive. Unless noted, % is scaled to controls: 0 for no effect and ±100 for the full control effect; potency is read from the fitted curve at half-maximal effect.

SMILES	BLM inh	APEX1 inh	RGS4 inhibitor	KAT2A inh	TDP1 inh	RECQ1 helicase
CC(=O)c1ccc(CCCCCCCCCC(=O)O)s1	-2%	-3%	-7%	-8%	-1%	?
O=C1c2c([N+](=O)[O-])cc([N+](=O)[O-])cc2S(=O)N1Cc1ccccc1 (stereo not drawn)	-12%	10%	?	28µM*	10%	-5%
COc1cccc(CS(=O)(=O)c2nnnn2-c2ccccc2)c1	1%	0%	.	.	2%	i
CCCCc1cc(=O)oc2c(CN3CCCC3)c(O)ccc12	-5%	12%	11%	?	6%	-12%
Cc1cccc(-n2c(=O)c(C#N)cc3c(=O)n4ccccc4nc32)c1	-11%	5%	-8%	-18%	-1%	4%
O=[N+]([O-])c1cc(Br)cc(C=Nc2ccc3c(c2)OCO3)c1O	14µM*	-5%	?	-8%	9%	?
O=C(COC(=O)c1ccc([N+](=O)[O-])s1)NCc1ccc(F)cc1	-18%	32µM*	-14%	-3%	3%	-7%
O=C(COC(=O)c1cc(-c2ccco2)nc2ccccc12)NCc1ccc2c(c1)OCO2	0%	-2%	-2%	-8%	2%	-6%
CCCCCC(CC)COC(=O)CC(C(=O)OCC(CC)CCCC)S(=O)(=O)O (stereo not drawn)	-29%	.	.	.	.	.
O=C(CNC(=O)c1ccccc1)N[C@@H](C(=O)Nc1cc(C(F)(F)F)ccc1Cl)c1ccccc1	.	.	.	.	-2%	.
O=C(O)c1ccccc1NS(=O)(=O)c1cccc(-n2sc3ccccc3c2=O)c1	1%	-7%	-140%	0.45µM*	?	.
CC(C)CC1OC(=O)C2=CCCCC21 (stereo not drawn)	-5%	-4%	.	-10%	11%	-1%
COc1ccc2c(Cl)c(-c3nnc(SCC(=O)c4ccccc4)n3C)sc2c1	-15%	-2%	?	1%	89µM*	i
O=C(CSCc1ccc(Cl)cc1)N/N=C/c1ccc(OCC(=O)Nc2ccccc2)cc1	-11%	13%	-31%	-1%	-3%	i
O=C(N/N=C1/C[C@@H](O)[C@@H](O)[C@@H]2[C@H]3C(=O)N(c4ccc(F)cc4F)C(=O)[C@@H]3CC[C@@H]12)OCc1ccccc1	5%[12.4 µM]	14%[12.4 µM]	.	.	7%[21 µM]	-6%[11.5 µM]
Nc1c(C(=O)O)sc2nc(-c3ccccc3)cc(-c3ccc(Cl)cc3)c12	-5%	-2%	-34%	-3%	71µM*	-10%
COC(=O)\C(C(C)=O)=C(/C=C/C=C/N(C)C)N(C)C	3%	?	-14%	-6%	22µM*	-16%
NCCCC[C@H](NC(=O)[C@H](Cc1c[nH]c2ccccc12)NC(=O)[C@H](CC(=O)O)NC(=O)[C@H](Cc1cnc[nH]1)NC(=O)[C@H](CO)NC(=O)[C@H](Cc1c[nH]c2ccccc12)NC(=O)[C@H](Cc1cnc[nH]1)NC(=O)[C@@H]1CCC(=O)N1)C(=O)N1CCC[C@H]1C(=O)NCC(N)=O	-2%	-1%	.	42%	13%	-16%
C=CCNC(=O)c1ccc([N+](=O)[O-])c(Cl)c1	-14%	23%	2%	17%	0%	i
Cc1ccc(S(=O)(=O)N(CC(=O)O)Cc2ccco2)cc1	-3%	14µM*	12%	0%	22µM*	-19%
Cc1cnc(CNc2ncncc2-c2ccccc2CN(C)C)cn1	3%	-3%	.	-17%	28µM*	i
COc1ccccc1-c1nnc(SC(C(=O)c2c[nH]c3ccccc23)c2ccccc2)n1C (stereo not drawn)	-9%	-6%	-1%	-11%	8%	-14%
CCOc1ccc(NC(=S)Nc2ccc3nsnc3c2)cc1	4µM*	6%	?	-19%	-3%	1%
C=CCc1cccc(C=NNC(=O)CN2CCN(Cc3ccccc3)CC2)c1O	.	.	13%[56.9 µM]	-7%	.	.
CC(=O)Nc1ccc(S(=O)(=O)N(C)c2ccc(OCCOc3cccc(C)c3)cc2)cc1	.	?	-6%	-11%	13µM*	.
SMILES	BLM inh	APEX1 inh	RGS4 inhibitor	KAT2A inh	TDP1 inh	RECQ1 helicase
O=C(O)c1cc(C(=O)O)cc(-c2ccc(/C=c3/sc4nc5ccccc5n4c3=O)o2)c1	88%	28µM*	-38%	-12%	.	?
O=C(C[C@@H]1C/C=C\C[C@H](Cc2ccc(F)cc2)C(=O)OC[C@@H](Cc2c[nH]c3ccccc23)NC1=O)NCCO	.	12µM*	-11%	0%	-1%	.
FC(F)(F)c1ccccc1-c1nc(N2CCOCC2)c2ccccc2n1	-11%	25µM*	.	?	.	-1%
Cc1ccc(CNc2ccc(N3CCNCC3=O)cc2)cc1	.	-4%	.	.	.	.
CC(C)(C)SCCNC(=O)CSCc1ccc([N+](=O)[O-])cc1	0%	0%	13%	1.8µM*	0%	i
COC(=O)c1cccc(C(=O)Nc2ccc(F)cc2)n1	-1%	-1%	8%	16µM*	2%	1%
Cn1c2cc(C=O)sc2c2cnn(Cc3ccccc3F)c(=O)c21	.	.	.	.	-2%	.
CCCn1cnc2c1c(=O)n(CCCCC(C)=O)c(=O)n2C	4%	1%	24µM*!	-5%	11%[56.1 µM]	-2%
CCCSc1nnc(NC(=O)CSc2sc3c(O)cc(=O)[nH]c3c2C#N)s1	22µM*	64%[12.4 µM]	-28%	?	0%	.
Cc1ccc(NC(=O)c2ccc3c(c2)CCC(=O)N3)cc1C	.	.	.	.	-11%	.
Cc1cccc(N=C2NC(=O)S/C2=C\c2ccco2)c1	-21%	?	-21%	3%	0%	-5%
Cc1cc(N2CCN(c3ccccc3F)CC2)nc2cc(O)ccc12	-5%	-1%	-1%	13µM*	5%	-11%
Cn1cc(C(=O)O)c(=O)c2cc(S(=O)(=O)N3CCCCC3)ccc21	-3%	.	12%	1%	13%	.
C#Cc1cccc(Nc2ncnc3cc(OC)c(OC)cc23)c1	.	-3%	170%[56.9 µM]	-15%	10%	i
COc1ccc(-c2nn(-c3ccccc3)cc2C(=O)Nc2cccc(C(=O)O)c2)cc1[N+](=O)[O-]	-18%	?	-41%	-4%	22µM*	.
COc1ccc(N2Cc3cccc(C(=O)Nc4cc(C)cc(C)c4)c3C2=O)cc1	-16%	.	1%	-26%	-6%	.
O=C1OC2(c3ccccc31)c1cc(I)c(O)c(I)c1Oc1c2cc(I)c(O)c1I	22µM*	27µM*	.	8.9µM*	29%	28µM*
CC1(C)Cc2c(sc3ncn4c(=S)[nH]nc4c23)CO1	0%	5%	?	22µM*	11%	-1%
Cc1cccc(NC(=O)CSc2nc(-c3ccco3)nc3cc(=O)[nH]n23)c1	-5%	63%	6%	-12%	45µM*	.
Cc1ccccc1N1C(S)=C(C#N)C(=O)NC1c1ccco1 (stereo not drawn)	-27%	14%	-26%	-1%	-3%	25µM*
